In the library only some 7.5% were active in any assay of this set; here they are far more common.
RORgamma inh = ROR gamma (mouse) transcription inhibition; 310,000 tested, 5.4% active; P51450; Potency, µM (series often up to 53.6 µM), usual class: inhibitors; Drosophila S2 Gal4-RORgamma UAS-luciferase reporter, 20 h; note: nearly all actives have a fitted effect of over 60% in size
Target sequence (P51450 whole entry, looked up, the tested form may be a part): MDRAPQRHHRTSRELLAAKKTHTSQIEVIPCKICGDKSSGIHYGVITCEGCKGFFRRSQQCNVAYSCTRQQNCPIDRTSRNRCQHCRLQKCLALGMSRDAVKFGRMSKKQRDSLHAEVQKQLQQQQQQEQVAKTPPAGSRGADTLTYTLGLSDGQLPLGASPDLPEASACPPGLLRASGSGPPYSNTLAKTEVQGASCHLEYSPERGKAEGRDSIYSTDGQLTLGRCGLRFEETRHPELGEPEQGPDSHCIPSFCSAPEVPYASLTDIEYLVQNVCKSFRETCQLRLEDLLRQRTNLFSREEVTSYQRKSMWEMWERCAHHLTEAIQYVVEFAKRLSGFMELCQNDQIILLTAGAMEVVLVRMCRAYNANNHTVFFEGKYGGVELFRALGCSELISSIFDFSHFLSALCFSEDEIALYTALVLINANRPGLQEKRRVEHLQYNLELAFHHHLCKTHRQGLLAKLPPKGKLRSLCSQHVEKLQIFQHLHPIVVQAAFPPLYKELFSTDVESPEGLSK
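Luminescence from a UAS-regulated Photinus luciferase reporter in stably transfected Drosophila Schneider cells is measured; decreased signal marks ROR gamma inhibition. Fusion expression is induced by 700 uM copper sulfate for 20 hr.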
ELG1 repair inh = blocks ELG1-dependent DNA repair in HEK293T cells; HEK293T ELG1-luciferase reporter, luminescence, 16 h; DNA damage induced by 5-fluorouridine; Potency, µM (top dose mostly 46.1 µM), actives largely listed as inhibitors; 330,000 tested, 2.3% active; AID 504467; note: nearly all actives have a fitted effect of over 55% in size
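Quantitative HTS, concentration-response format. 2,000 cells/well co-treated with 5-fluorouridine and compound, 16 hr in 5% CO2 at 37 °C; ONE-Glo luminescence read after 30 min.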
VP16 counter = counter-screen for ROR gamma inhibitors: Gal4-VP16 reporter. Potency, µM (highest dose often 53.6 µM), actives largely listed as inhibitors. 310,000 tested, 3.5% active. AID 2546. Drosophila S2 Gal4-VP16 UAS-luciferase, luminescence, 20 h;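 note: Gal4-VP16 expression switched on by copper sulfate through the metallothionein promoter; nearly all actives have a fitted effect of over 50% in size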
TSHR antag = blocks TSH signaling through the human TSH receptor. TSHR-expressing cells, TSH-stimulated cAMP HTRF, 2 h; active compounds read low. 330,000 tested, 0.2% active. activity change, negative = inhibition, % at 11.5 µM;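 active = activity change below a set negative limit, meaning inhibition stronger than a set level, cut at about -70% in these data; inconclusive = activity change between two set negative limits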
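TSHR-expressing cells, 200/well, pre-treated with compound, then stimulated with EC80 TSH (4nM final) for 2 hours at 37 deg C. cAMP measured by competitive HTRF: anti-cAMP cryptate antibody in lysis buffer plus cAMP-d2, read after 30 minutes at room temperature.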
B2AR arrestin = agonists driving beta-arrestin recruitment to human beta2-adrenergic receptor | beta-arrestin recruitment to beta2AR, cell-based reporter | Potency, µM (doses to about 46.1 µM), usual class: activators | 330,000 tested, 0.02% active | AID 492947; note: nearly all actives have a fitted effect of over 65% in size
Each line names hits and unclear results; the compound was inactive in the other large screens. Unless noted, calls come from the whole dose curve; as a rule, active = well fitted curve in the direction sought with a large enough effect; inconclusive = small, poorly fitted or top-dose-only effect, or another doubt; inactive = no such curve, though single readings can be large; an effect the other way counts as inactive or inconclusive.

CN(C)CCCOc1c2ccccc2n(Cc2ccccc2)[n+]1[O-]	none (no result: ELG1 repair inh, TSHR antag, B2AR arrestin)
Cc1csc(NC(=O)c2ccc(C)c([N+](=O)[O-])c2)n1	RORgamma inh inconclusive, ELG1 repair inh inconclusive, VP16 counter 14.1µM
Cc1cc2c(s1)c(C#N)c(C(=O)NCc1ccccc1F)n2C	none (no result: RORgamma inh, ELG1 repair inh, VP16 counter)
CN(C)c1ccc(CNc2nc3ccccc3s2)cc1	RORgamma inh 5µM, ELG1 repair inh inconclusive, VP16 counter 7.9µM
O=[N+]([O-])c1ccc(/C=C/c2ccc3ccccc3n2)cc1	RORgamma inh inconclusive, ELG1 repair inh inconclusive, VP16 counter inconclusive
O=C1/C(=N\S(=O)(=O)c2cccs2)C([n+]2ccccc2)=C([O-])c2ccccc21	ELG1 repair inh 2.6µM, VP16 counter inconclusive
Cc1cc(C)c(C#N)c(SCC(=O)c2cccs2)n1	ELG1 repair inh inconclusive
CCC(C)N(C(=O)CSc1nnc(C)n1C)C1CCS(=O)(=O)C1 (stereo not given)	none (no result: RORgamma inh, VP16 counter)
CC[C@H](C)[C@H](NC(=O)[C@H](Cc1ccccc1)NC(=O)[C@H](C)NC(=O)[C@H](CC(=O)O)NC(=O)[C@H](CCCCN)NC(=O)[C@H](CO)NC(=O)[C@@H]1CCCN1C(=O)[C@@H]1CCC(=O)N1)C(=O)NCC(=O)N[C@@H](CC(C)C)C(=O)N[C@@H](CCSC)C(N)=O	none (no result: ELG1 repair inh, TSHR antag, B2AR arrestin)
Cc1nn(Cc2ccc(Cl)c(Cl)c2)c(C)c1NC(=O)c1cc(CC(C)C)on1	RORgamma inh inconclusive, ELG1 repair inh inconclusive, VP16 counter inconclusive
N#Cc1c(-c2ccco2)c2c([nH]c1=S)CCCC2	none
CCN(CC)C(=O)Nc1ccc(OC[C@H](O)CNC(C)(C)C)c(C(C)=O)c1	none (no result: ELG1 repair inh, TSHR antag, B2AR arrestin)
O=C1C2=CC[C@H]3C(=O)N(C4CCCCC4)C(=O)[C@@H]3[C@@H]2[C@H](O)[C@@H]2O[C@H]12	RORgamma inh 2µM, VP16 counter inconclusive (no result: ELG1 repair inh, TSHR antag, B2AR arrestin)
CCOCCCNC(=O)c1cc2c(-c3ccc(Cl)cc3)nn(C)c2s1	ELG1 repair inh 21µM
COc1ccc(Nc2nc(C(=O)N3CCc4cc(OC)c(OC)cc4C3)cs2)cc1	RORgamma inh inconclusive, ELG1 repair inh 16µM
C=CCn1c(C)cc(C(=O)CSc2nnc(-c3cccc(S(=O)(=O)N(CC)CC)c3)o2)c1C	ELG1 repair inh 16.4µM
CCc1cccc(NC(=O)C2CCN(c3ncnc4sc(C)c(C)c34)CC2)c1	ELG1 repair inh inconclusive (no result: RORgamma inh, VP16 counter, TSHR antag)
CCCCN1C(=O)C(=O)N(CC(=O)N2CCc3ccccc32)C1=O	none (no result: RORgamma inh, VP16 counter)
Cc1cccc(NC(=O)CSc2cc(C)c(C#N)c3nc4ccccc4n23)c1	RORgamma inh 0.794µM, ELG1 repair inh inconclusive, VP16 counter inconclusive
CCN(CC)c1nc(C)c(C(=S)Nc2cc([N+](=O)[O-])ccc2Cl)s1	RORgamma inh 3.2µM
CCn1c(CNC(=O)C2CCCCC2)cc2cc(C)ccc21	none
O=C(Cc1ccc(NC2=NC3CS(=O)(=O)CC3S2)cc1)NCCc1ccccc1 (stereo not given)	none
Cc1cc(=O)n2[nH]c(C)c(-c3ccc(Cl)cc3)c2n1	RORgamma inh 7.1µM, ELG1 repair inh inconclusive, VP16 counter 16µM
Nc1ccc(N=Nc2ccccc2)c(N)c1	none (no result: ELG1 repair inh, TSHR antag, B2AR arrestin)
CC(=O)Nc1ccc(S(=O)(=O)NCCSCc2c(Cl)cccc2Cl)cc1	RORgamma inh inconclusive, ELG1 repair inh 23µM
CN(Cc1ccco1)c1nc(-c2cccc(C#N)c2)nc2ccccc12	none (no result: ELG1 repair inh, TSHR antag, B2AR arrestin)
COc1ccc2[nH]c(=O)c(CN(Cc3cccs3)C(=S)NCC3CCCO3)cc2c1 (stereo not given)	ELG1 repair inh 23µM
CCOC(=O)c1cc(CC)sc1NC(=O)c1cccc(N2C(=O)CCC2=O)c1	RORgamma inh inconclusive, ELG1 repair inh 18µM
O=c1c2ccccc2cnn1-c1nc2ccccc2[nH]1	RORgamma inh 0.45µM, ELG1 repair inh inconclusive, VP16 counter 1.1µM
COc1ccc(-c2nc(CN3CCN(C(=O)c4ccco4)CC3)c(C)o2)c(OC)c1C	RORgamma inh inconclusive, ELG1 repair inh 12µM
CCN(CC)C(=O)C1CCN(S(=O)(=O)c2ccc3c(c2)CCCN3C(=O)C2CCC2)CC1	ELG1 repair inh 23µM
Cc1ccc(NC(=S)N/N=C2/CCCCc3ccccc32)cc1	RORgamma inh 3.55µM
Cc1nn(Cc2ccccc2Cl)c(C)c1C(=O)N1CCN(c2ccccc2)CC1	none
O=C(O)CC12CC3CC(C1)CC(n1ncc(N4CCC5(CC4)OCCO5)c(Cl)c1=O)(C3)C2	ELG1 repair inh 23µM
